MPTP block = blocks calcium-induced mitochondrial swelling | isolated mouse mitochondria, Ca2+ swelling absorbance, 30 min | inhibition, % at 10 µM | actives 1.4% (n = 360,000) | AID 602449;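 active means inhibition of 50% or more, scaled per plate between neutral and stimulator controls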;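 further: 0% = DMSO wells given calcium and 100% = 1 mM EGTA wells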
SKN-1 inh = inhibitors of C. elegans SKN-1. AID 624304. actives 0.49% (n = 360,000). inhibition, % at 21.8 µM. C. elegans VP596 Pgst-4::GFP/RFP ratio, acrylamide-induced, 24 h;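 active means interference check ratio from 0.5 to 1.5 plus GFP to RFP signal ratio inhibition reaching or exceeding a fixed threshold, cut at about 30% in these data, passing the limit was not always enough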
NRP1-CendR mod = modulators of CendR peptide binding to human neuropilin-1; actives 0.85% (n = 360,000); inhibition, % at 25 µM; O14786; FAM-RPARPAR peptide binding to NRP-1, fluorescence polarization; AID 602438;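 active means inhibition or corrected inhibition above about 18%, plus a signal ratio from 0.5 to 1.5, limit read from the data, passing the limit was not always enough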
CFTR F508del cor = correctors of CFTR F508del function in bronchial epithelial cells | CFBE cells, YFP halide quenching; stimulated with forskolin plus potentiator P3; % fluorescence drop versus neutral controls | actives 0.36% (n = 350,000) | activity (quench increase), % at 7.58 µM;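 active means mean added fluorescence quench of at least 8% versus neutral control, with both replicates also reaching 8%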;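 further: cells transiently co-express mutant CFTR-F508del with the halide-sensitive YFP; corrector assay measuring rescue of mutant channel to the surface after 24 h compound exposure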
ATG4B inhibitor = inhibitors of human ATG4B cysteine protease. Q9Y4P1. AID 504462. inhibition, % at 8.33 µM. actives 0.51% (n = 340,000). ATG4B cleavage of LC3-PLA2, NBD-HPC fluorescence, 1 h; in the data active means inhibition above about 40%
Target sequence (Q9Y4P1 whole entry, looked up): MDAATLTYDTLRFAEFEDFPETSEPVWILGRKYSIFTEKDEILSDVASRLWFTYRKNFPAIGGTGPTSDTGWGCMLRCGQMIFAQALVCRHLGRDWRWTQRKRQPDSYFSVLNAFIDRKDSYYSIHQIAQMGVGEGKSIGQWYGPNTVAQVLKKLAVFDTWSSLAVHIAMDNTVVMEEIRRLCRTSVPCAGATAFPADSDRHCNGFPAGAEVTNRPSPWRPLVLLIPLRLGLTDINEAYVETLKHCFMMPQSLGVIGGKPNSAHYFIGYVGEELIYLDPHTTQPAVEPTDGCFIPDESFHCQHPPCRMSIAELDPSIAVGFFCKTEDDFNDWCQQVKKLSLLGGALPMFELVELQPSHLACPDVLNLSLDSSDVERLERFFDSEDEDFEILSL
Rh123 counter = Rhodamine 123 counter-screen of mitochondrial pore hits. shares compounds with MPTP block. isolated mitochondria, membrane potential, Rhodamine 123 fluorescence. inhibition, % at 10 µM. actives 78% (n = 5,000). AID 624504; in the data active means inhibition above about 22%;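 further: 0% = DMSO vehicle and 100% = positive control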
MPTP swell DR = dose response confirmation of mitochondrial permeability transition pore inhibitors; IC50, µM; AID 651561; shares compounds with MPTP block; actives 58% (n = 780); isolated mitochondria swelling, absorbance; in the data active means IC50 below about 20 µM
MPTP cs DR = MPTP inhibitor counter-screen activity, dose response | actives 49% (n = 780) | shares compounds with MPTP block | IC50, µM | isolated mitochondria counterscreen, fluorescence read-out; in the data active means IC50 below about 80 µM
* marks the source's active call; other numbers are inactive results; i = inactive; x = no result shown. Sampled rows, rich in hits. Any-hit rate of the full collection: about 2.7%.

SMILES	MPTP block	SKN-1 inh	NRP1-CendR mod	CFTR F508del cor	ATG4B inhibitor	Rh123 counter	others
NC(=NCCc1ccccc1)NC(=O)c1cc(Cl)ccc1O	56*	8	2	1	2	74*
CCOC(=O)c1ccc(N2CCN(c3ccccc3F)CC2)c(NC(=O)Nc2cccc(OC)c2)c1	78*	13	-2	x	2	84*
CC(=O)O[C@H]1C=C[C@@H](NC(=O)OC(C)(C)C)C1	x	x	x	-1	x	x
COc1ccc(NS(=O)(=O)c2ccc(O)c(NC(=O)c3ccc(S(=O)(=O)N4CCCCCC4)cc3)c2)cc1	66*	11	-12	x	8	49*
CCC(C)NS(=O)(=O)c1ccc(S(=O)(=O)N2CCCC3(CCCCC3)C2)cc1 (stereo not given)	88*	-7	-9	x	-5	100*
Cc1cc(C(=O)COC(=O)c2cccc(S(=O)(=O)N(C)C)c2)c(C)n1CC1CCCO1 (stereo not given)	-2	9	-3	-1	-6	x
Cc1cccc(CNc2ncnc3ccc(-c4ccc5c(c4)OCO5)cc23)c1	1	6	8	1	34	x
C[C@@H]1CN([C@H](C)CO)C(=O)c2cc(NS(=O)(=O)c3cn(C)cn3)ccc2O[C@@H](C)CCCCO[C@H]1CN(C)C(=O)Nc1ccccc1	x	x	x	-1	x	x
CCOC(=O)N1CCC(NC(=O)C2CCCN(Cc3nc(-c4cccc(Cl)c4)oc3C)C2)CC1 (stereo not given)	94*	9	11	3	-3	51*
COc1ccc(CCNc2ccc(N3C(=O)CC(C)C3=O)cc2[N+](=O)[O-])cc1 (stereo not given)	7	2	-4	0	-4	x
CSc1cccc(NC(=O)Nc2ccccc2)c1	88*	-8	11	x	-11	110*
COc1cc(CNCCc2c[nH]c3ccccc23)ccc1OCc1ccc(F)cc1	70*	-2	0	x	-7	-25
C[C@@H]1CN([C@@H](C)CO)C(=O)c2cccc(NS(=O)(=O)c3ccccc3)c2O[C@H]1CN(C)Cc1ccc(-c2ccccc2)cc1	x	x	x	-1	x	x
COc1ccc(CCNC(=O)c2cc(-c3ccc(Cl)c(Cl)c3)oc2C)cc1	91*	-1	6	x	-5	91*
CCc1cc2c3c(c1)C(C)CC(C)(C)N3C(=O)/C2=C1\SC(=O)NC1=O (stereo not given)	55*	-4	-1	3	19	47*
Cc1noc(C)c1CSc1nc2ccccc2nc1NS(=O)(=O)c1ccc(Cl)cc1	88*	-4	0	x	8	87*
Cc1csc(NC(=O)CSc2nnc(-c3ccoc3C)n2CCc2ccccc2)n1	1	6	0	x	-1	x
Cc1cc(F)ccc1-c1cc(C(=O)NCc2cc(C(F)(F)F)cc(C(F)(F)F)c2)[nH]n1	84*	-3	5	0	x	104*
O=C(Cn1cnc2cc([N+](=O)[O-])ccc2c1=O)NCCc1ccc(F)cc1	0	0	-1	1	-13	x
Cc1csc2c(N3CCN(S(=O)(=O)c4ccc(Cl)cc4)CC3)ncnc12	67*	10	4	2	4	21*
O=C(Nc1nnc(C(F)(F)F)s1)C1COc2ccccc2O1 (stereo not given)	84*	17	2	x	-6	78*
Cc1cccc(NC2=NCC(=O)N2Cc2ccccc2)c1	1	-22	6	x	4	x
c1cncc(-c2nnc(-c3ccco3)o2)c1	1	7	-4	x	-1	x
COc1ccccc1CNC(=O)C[C@@H]1C=C[C@@H](NC(C)=O)[C@H](CO)O1	x	x	x	4	x	x
C[C@@H]1CN([C@H](C)CO)C(=O)c2cc(N(C)C)ccc2O[C@@H](C)CCCCO[C@H]1CN(C)C(=O)c1ccccc1	x	x	x	0	x	x
SMILES	MPTP block	SKN-1 inh	NRP1-CendR mod	CFTR F508del cor	ATG4B inhibitor	Rh123 counter	others
CC(C)NC(=O)N(C)C[C@@H]1OCCCC[C@H](C)Oc2ccc(NS(=O)(=O)c3ccc(F)cc3)cc2C(=O)N([C@@H](C)CO)C[C@@H]1C	x	x	x	-3	x	x
c1ccc2c(C[C@@H]3CNCCN3CC3CCCCC3)cccc2c1	54*	-5	12	0	-8	-12
COc1ccccc1NC(=O)N[C@H]1CC[C@@H](CC(=O)N2CCC(Cc3ccccc3)CC2)O[C@@H]1CO	x	x	x	0	x	x
Fc1cccc(NC(=S)Nc2ccc(Br)cc2)c1	110*	0	-1	x	1	96*
O=C(c1ccc(F)cc1)N1C[C@H]2[C@@H](c3ccccc31)[C@@H](CO)N2C(=O)c1ccccc1	x	x	x	4	x	x
O=[N+]([O-])c1ccc(-c2cn(-c3ccc(Cl)cc3)cn2)cc1	0	17	-18	-1	x	x
COc1ccc(CCNC(=O)C2CCN(Cc3nc(-c4cccc(Cl)c4)oc3C)CC2)cc1OC	52*	-1	10	x	-7	14	MPTP swell DR=18*;MPTP cs DR=37*
CCCOc1ccc(N2C(=O)CC(N(CCc3ccccc3)C(=O)c3ccccc3)C2=O)cc1 (stereo not given)	-1	-1	-5	x	-1	x
C[C@H]1CN([C@@H](C)CO)C(=O)c2cccc(NS(=O)(=O)c3cccs3)c2O[C@H]1CN(C)C(=O)Nc1ccc2c(c1)OCO2	x	x	x	2	x	x
O=C(CNc1ccc(C(F)(F)F)cc1)Nc1cccc(S(=O)(=O)N2CCCC2)c1	4	6	7	2	-7	x
O=C(Nc1ccc2c(c1)OCO2)O[C@@H]1C[C@H]2CCCC(=O)N3CC[C@@H](C1)[C@@H]23	-1	15	12	2	-1	x
C[C@@H]1CN([C@H](C)CO)S(=O)(=O)c2ccc(Br)cc2O[C@H]1CN(C)CC1CCCC1	x	x	x	0	x	x
CCOc1cc(CNC2CCCC2)cc(Cl)c1OCc1ccccc1	68*	56*	-2	x	-3	-3	MPTP swell DR=3.1*;MPTP cs DR=49*
Cc1cc(C)c2nc(Nc3nc(-c4ccccc4)cc(=O)[nH]3)nc(C)c2c1	2	1	-23	3	2	x
CC(C)c1ccc(NC2CCCN(C(=O)c3cccnc3)C2)cc1 (stereo not given)	1	-8	10	0	24	x
Cc1ccc(F)cc1-c1cc(C(=O)NCc2cc(C(F)(F)F)cc(C(F)(F)F)c2)[nH]n1	69*	20	-3	0	x	101*
Cn1ncc(Cl)c1C(=O)NC(=S)Nc1sc2c(c1C#N)CCCCC2	90*	4	-11	x	-11	19	MPTP swell DR=i;MPTP cs DR=<2.5*
CCNC(=O)C[C@H]1C=C[C@@H](NS(=O)(=O)c2ccc(F)cc2)[C@@H](CO)O1	x	x	x	0	x	x
COc1cc(-c2cc(=O)c3ccc(O)cc3o2)cc(OC)c1OC	0	6	4	1	x	x
COc1cccc(CNCc2cc(OC)cc(OC)c2)c1	0	-6	3	1	-1	x
CNC(=S)Nc1ccc([N+](=O)[O-])c(C)c1	62*	3	-4	0	-3	78*
CCc1ccc(S(=O)(=O)c2nnn3c2nc(NCCNC(C)=O)c2ccccc23)cc1	65*	-10	-2	-2	-19	43*
